# Data: PubChem BioAssay
# Activity calls are given as the source filed them.
# Experiments:
# [1] = E. coli DRC41 culture turbidity changes, primary screen, E. coli filamentation inducer project, strain DRC41, OD650, 48 h (AID 1152);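 note: E. coli MC1000 strain DRC41 lacking acrAB efflux pump and sulA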; settings: E. coli DRC41 (acrAB sulA), higher = more signal, called active from +8 up or from −8 down
# [2] = small-molecule binders of probe aLefty1, primary screen, biochemical, small-molecule microarray, 635/667 nm fluorescence (AID 1153); settings: higher = more signal;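 note: score merges spot fluorescence with signal-to-noise ratio from the scanned slide images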
# [3] = PSAC antagonists in infected red cells, primary screen, cell-based, P. falciparum Indochina, OD700, 1 h (AID 1154); settings: P. falciparum Indochina infected RBC osmotic lysis, higher = more signal, called active from +8 up or from −8 down
# [4] = PSAC antagonists in infected red cells, primary screen, cell-based, P. falciparum Indochina, OD700, 2 h (AID 1155);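 note: lysis reports solute entry through the parasite surface anion channel PSAC; channel blockers reduce lysis of infected cells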; settings: P. falciparum Indochina infected erythrocytes, osmotic lysis OD700; higher = more signal, called active from +8 up or from −8 down
# [5] = osmotic lysis modulators in infected erythrocytes, primary screen, PSAC antagonist project, cell-based, P. falciparum Indochina, OD700, 3 h (AID 1156); settings: higher = more signal, called active from +8 up or from −8 down
# [6] = PSAC antagonists in infected red cells, primary screen, cell-based, P. falciparum Indochina, OD700, 18 h (AID 1157); settings: P. falciparum Indochina infected erythrocytes, osmotic lysis OD700, 18 h; higher = more signal, called active from +8 up or from −8 down
# [7] = modulators of S6 phosphorylation in cells, primary screen, cell-based, A549, cytoblot, luminescence, serum-stimulated (AID 1158); settings: A549 phospho-S6 cytoblot, 5 h, higher = more signal;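 note: serum-stimulated A549 lung adenocarcinoma cells; signal is phosphorylated S6 detected by cytoblot immunostaining with HRP secondary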
# [8] = target: NADPH oxidase 2 (Homo sapiens) (UniProt P04839); experiment: NOX2-dependent H2O2 signal modulators, primary screen, NOX inhibitor project, cell-based, HEK293-NOX2, PMA-stimulated, Amplex Red fluorescence (AID 1159); settings: 45 min, higher = more signal, called active from +8 up or from −8 down; note: test concentration not given here
# NADPH oxidase 2 (Homo sapiens), sequence (P04839 whole entry, looked up): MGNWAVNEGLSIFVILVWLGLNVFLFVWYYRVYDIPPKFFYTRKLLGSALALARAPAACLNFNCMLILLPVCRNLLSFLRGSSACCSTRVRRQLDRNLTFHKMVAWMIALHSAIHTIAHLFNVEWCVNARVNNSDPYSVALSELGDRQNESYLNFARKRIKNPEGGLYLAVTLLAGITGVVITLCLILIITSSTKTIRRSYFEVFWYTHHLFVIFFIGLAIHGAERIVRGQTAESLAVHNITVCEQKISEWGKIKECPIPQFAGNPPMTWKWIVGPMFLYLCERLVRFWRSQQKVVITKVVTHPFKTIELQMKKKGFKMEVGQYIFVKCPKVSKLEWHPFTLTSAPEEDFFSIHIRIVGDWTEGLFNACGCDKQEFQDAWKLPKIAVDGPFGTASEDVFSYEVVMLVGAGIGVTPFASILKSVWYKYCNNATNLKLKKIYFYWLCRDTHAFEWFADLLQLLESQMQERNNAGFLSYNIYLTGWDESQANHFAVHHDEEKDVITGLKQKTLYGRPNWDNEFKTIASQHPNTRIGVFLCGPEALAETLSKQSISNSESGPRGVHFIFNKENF
# [9] = target: NADPH oxidase 4 (Homo sapiens) (UniProt Q9NPH5); experiment: NOX4-dependent H2O2 signal modulators, primary screen, NOX inhibitor project, cell-based, HEK293-NOX4, tetracycline-induced, Amplex Red fluorescence (AID 1160); settings: 45 min, higher = more signal, called active from +8 up or from −8 down
# NADPH oxidase 4 (Homo sapiens), sequence (Q9NPH5 whole entry, looked up): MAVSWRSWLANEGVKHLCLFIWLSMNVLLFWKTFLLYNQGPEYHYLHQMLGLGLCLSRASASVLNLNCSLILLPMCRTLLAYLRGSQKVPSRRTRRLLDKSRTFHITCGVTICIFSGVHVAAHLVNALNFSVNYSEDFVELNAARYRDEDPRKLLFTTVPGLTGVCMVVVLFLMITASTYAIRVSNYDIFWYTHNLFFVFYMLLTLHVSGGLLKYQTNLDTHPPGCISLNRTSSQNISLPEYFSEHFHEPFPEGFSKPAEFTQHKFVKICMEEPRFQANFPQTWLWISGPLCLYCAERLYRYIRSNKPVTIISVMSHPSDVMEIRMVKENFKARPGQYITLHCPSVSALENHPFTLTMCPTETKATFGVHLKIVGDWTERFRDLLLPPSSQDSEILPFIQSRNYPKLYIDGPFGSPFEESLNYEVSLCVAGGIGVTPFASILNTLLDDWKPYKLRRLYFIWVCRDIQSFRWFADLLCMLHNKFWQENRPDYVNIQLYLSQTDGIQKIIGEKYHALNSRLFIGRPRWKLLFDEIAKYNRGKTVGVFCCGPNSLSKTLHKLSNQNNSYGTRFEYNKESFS
# [10] = target: NADPH oxidase 5 (Homo sapiens) (UniProt Q96PH1); experiment: NOX5-dependent H2O2 signal modulators, primary screen, NOX inhibitor project, cell-based, HEK293-NOX5, Amplex Red fluorescence (AID 1161); settings: HEK293-NOX5, ionomycin, 45 min, higher = more signal
# NADPH oxidase 5 (Homo sapiens), sequence (Q96PH1 whole entry, looked up): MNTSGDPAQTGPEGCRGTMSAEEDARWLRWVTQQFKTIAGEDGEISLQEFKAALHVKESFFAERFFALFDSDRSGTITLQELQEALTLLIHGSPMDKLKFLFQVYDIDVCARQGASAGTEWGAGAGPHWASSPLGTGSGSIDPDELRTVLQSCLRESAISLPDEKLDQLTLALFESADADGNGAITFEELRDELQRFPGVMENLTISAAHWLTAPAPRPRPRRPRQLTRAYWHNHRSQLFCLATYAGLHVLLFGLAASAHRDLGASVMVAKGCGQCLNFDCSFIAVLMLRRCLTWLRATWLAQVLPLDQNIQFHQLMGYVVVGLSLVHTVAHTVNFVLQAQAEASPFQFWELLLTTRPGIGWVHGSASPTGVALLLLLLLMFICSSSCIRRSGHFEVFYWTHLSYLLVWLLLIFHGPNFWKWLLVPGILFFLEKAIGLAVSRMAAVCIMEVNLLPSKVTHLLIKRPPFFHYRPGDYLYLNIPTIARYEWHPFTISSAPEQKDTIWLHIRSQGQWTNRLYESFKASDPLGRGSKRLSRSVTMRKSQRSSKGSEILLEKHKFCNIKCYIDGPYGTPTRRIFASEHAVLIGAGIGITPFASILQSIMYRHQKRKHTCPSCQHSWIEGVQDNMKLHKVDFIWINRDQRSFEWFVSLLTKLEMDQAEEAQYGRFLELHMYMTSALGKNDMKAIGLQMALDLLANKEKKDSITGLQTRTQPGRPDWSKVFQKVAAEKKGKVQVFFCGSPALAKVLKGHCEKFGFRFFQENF
SMILES,z-score [1],composite z-score [2],z-score [3],z-score [4],z-score [5],z-score [6],z-score [7],z-score [8],z-score [9],z-score [10]
CS(=O)(=O)CCOC(=O)C1=CC(c2ccc(CO)cc2)=CC(C2CC2)N(Cc2sc3ccccc3c2Cl)C=C1C(=O)OCCS(C)(=O)=O (stereo not given),-3.12 (inactive),0.141,13.8 (active),3.35 (inactive),0.239 (inactive),1.39 (inactive),0.044,0.932 (inactive),0.186 (inactive),-0.935
O=C(NCCN1CCOCC1)[C@@H]1c2ccccc2C(=O)N(C2Cc3ccccc3C2)[C@H]1c1ccc(CO)cc1,2.03 (inactive),-0.0292,3.11 (inactive),-0.0966 (inactive),-0.056 (inactive),0.0832 (inactive),1.31,0.182 (inactive),0.855 (inactive),-0.0278
CCCC[C@@H]1C[C@H]1[C@@H](NC(=O)c1cccs1)c1ccccc1C(F)(F)F,-1.04 (inactive),0.294,1.89 (inactive),1.12 (inactive),-0.37 (inactive),0.544 (inactive),-0.423,-1.39 (inactive),-3.14 (inactive),-0.173
COc1cc2c(cc1O)C(C1CC1)N(C)CC2 (stereo not given),0.941 (inactive),-0.0538,1.79 (inactive),0.546 (inactive),0.0776 (inactive),0.573 (inactive),-0.0452,-4.61 (inactive),-2.57 (inactive),-2.96
[N-]=[N+]=NCc1ccccc1C[C@@]1(C(N)=O)N=C(c2ccc(OCCCO)cc2)O[C@@H]1c1ccccc1,-1.25 (inactive),0.408,27.2 (active),19.2 (active),0.354 (inactive),2.58 (inactive),-0.494,-2.31 (inactive),0.64 (inactive),-0.235
CCCCCN1CC=CC23O[C@@H]4/C=C\CCCOC(=O)C4[C@H]2C(=O)N(C(C)CO)[C@@H]3C1=O (stereo not given in full),1.2 (inactive),-0.0984,1.47 (inactive),0.175 (inactive),2.32 (inactive),0.503 (inactive),0.566,0.825 (inactive),0.19 (inactive),1.03
CN(C)C(=O)[C@@]1(Cc2ccccc2)N=C(c2ccc(OCCCO)cc2)O[C@H]1c1ccccc1,0.756 (inactive),-0.0171,14.9 (active),2.63 (inactive),1.4 (inactive),1.33 (inactive),-0.39,-0.896 (inactive),0.068 (inactive),-1.7
CC1CC/C=C\[C@H]2OC34C=CCN(C(C)C)C(=O)[C@H]3N(CCO)C(=O)[C@@H]4C2C(=O)O1 (stereo not given in full),0.904 (inactive),-0.101,0.158 (inactive),0.22 (inactive),-0.285 (inactive),0.112 (inactive),1.86,2.21 (inactive),-0.785 (inactive),2.03
